Test [1] can be described thus: NCI Yeast Anticancer Drug Screen. Data for the rad50 strain (AID 155).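 Also: 0% = growth of vehicle-only cultures of the same strain.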 To be noted: S. cerevisiae rad50 strain growth inhibition, hits give high values. The gist of the method:
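DNA repair mutant yeast, compound exposure, growth read-out; inhibition is taken relative to vehicle.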

Test [2] in a line: NCI Yeast Anticancer Drug Screen. Data for the mec2-1 strain (AID 157). The following applies: S. cerevisiae mec2-1 strain, hits give high values. A digest of the protocol:
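Growth inhibition is read against vehicle-treated controls after compound exposure of the mec2-1 yeast strain, which is defective in DNA damage repair or cell cycle control.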

Test [3] is described as follows: NCI Yeast Anticancer Drug Screen. Data for the sgs1 mgt1 strain (AID 161).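 Also: 0% = growth of cultures given vehicle only.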 The following applies: S. cerevisiae sgs1 mgt1 strain, hits give high values. A digest of the protocol:
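Compounds are added to genetically altered yeast, and growth is compared with cultures given vehicle alone to give percent inhibition.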

Test [4] can be described thus: NCI Yeast Anticancer Drug Screen. Data for the cln2 rad14 strain (AID 165).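 Also: 0% = growth equal to vehicle treated cultures.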 The following applies: S. cerevisiae cln2 rad14 strain, hits give high values. A digest of the protocol: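 Growth inhibition, relative to vehicle-treated controls, is the read-out. The test organism is a yeast strain with defined genetic alterations, cln2 rad14.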
Test [5] is described as follows: NCI Yeast Anticancer Drug Screen. Data for the bub3 strain (AID 167). The following applies: S. cerevisiae bub3 mutant strain, hits give high values. The gist of the method: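 In this screen, a yeast mutant lacking normal mitotic checkpoint function is challenged with compound. Relative growth versus vehicle gives the inhibition value.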
Test [6] can be described thus: NCI Yeast Anticancer Drug Screen. Data for the mlh1 rad18 strain (AID 175). To be noted: S. cerevisiae mlh1 rad18 strain growth inhibition, hits give high values. The gist of the method:
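Cells of a genetically altered yeast strain, deficient in DNA damage repair, were treated with compound. Their growth was then compared with that of vehicle-treated cultures to give inhibition.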

[7] abbreviates: at 5.0 µM (retest, dose inferred, filed as 0.5).
The mark [8] stands for this setting: at 50.0 µM (retest, dose inferred, filed as 5.0).

Each structure is given as a SMILES string. This is part of a sample that, as a whole, favours compounds with a hit. Of some 79,000 tested, about 15% had one in any assay. Unmarked numbers belong to inactive results. Active and inactive are the calls of the source. Rule as the data show it: active = growth inhibition above about 70%; inactive = the rest.

As to `CCCc1cc(=O)oc2c3c(c4c(c12)OC(C)(C)CC4)O[C@H](C)[C@@H](C)[C@H]3O`, the growth inhibition in test [1] (setting [7]) is 8%; in test [1] (setting [8]), 94% (active); in test [1] (at 50.0 µM), 83.5% (active); in test [2] (setting [7]), 17%; in test [2] (setting [8]), 97% (active); in test [2] (at 50.0 µM), 90.5% (active). Moreover, the growth inhibition was 14% in test [3] (setting [7]); 96% (active) in test [3] (setting [8]); 89.2% (active) in test [3] (at 50.0 µM); 18% in test [4] (setting [7]); 95% (active) in test [4] (setting [8]); 88.7% (active) in test [4] (at 50.0 µM). The growth inhibition was 23% in test [5] (setting [7]); 96% (active) in test [5] (setting [8]); 86.8% (active) in test [5] (at 50.0 µM); 10% in test [6] (setting [7]); 95% (active) in test [6] (setting [8]); 86.5% (active) in test [6] (at 50.0 µM).
Regarding `O=C(O)CCC(=O)c1ccc(C2CCCC2)c2ccccc12`, the growth inhibition in test [1] (setting [7]) was 1%; in test [1] (setting [8]), 28%; in test [1] (at 50.0 µM), 69.8%; in test [2] (setting [7]), -3%; in test [2] (setting [8]) it was 24%; in test [2] (at 50.0 µM), 78.8% (active). Further, the growth inhibition in test [3] (setting [7]) was 3%; in test [3] (setting [8]), 34%; in test [3] (at 50.0 µM) it was 68.3%; in test [4] (setting [7]), -17%; in test [4] (setting [8]), 42%; in test [4] (at 50.0 µM), 72.7% (active). Moreover, the growth inhibition is -13% in test [5] (setting [7]); 46% in test [5] (setting [8]); 70.3% (active) in test [5] (at 50.0 µM); -6% in test [6] (setting [7]); 11% in test [6] (setting [8]); 86.6% (active) in test [6] (at 50.0 µM).
On to `Nc1c(-c2c(Cl)cccc2Cl)[n+]([O-])c2ccccc2[n+]1[O-]`, for which the growth inhibition in test [1] (setting [7]) is 26%; in test [1] (setting [8]), 99% (active); in test [1] (at 50.0 µM), 75% (active); in test [2] (setting [7]), 29%; in test [2] (setting [8]) it was 99% (active); in test [2] (at 50.0 µM) it was 38.9%. The growth inhibition in test [3] (setting [7]) is 44%; in test [3] (setting [8]), 100% (active); in test [3] (at 50.0 µM), 74.7% (active); in test [4] (setting [7]) it was 28%; in test [4] (setting [8]), 99% (active); in test [4] (at 50.0 µM), 69.3%. Moreover, the growth inhibition in test [5] (setting [7]) is 45%; in test [5] (setting [8]), 99% (active); in test [5] (at 50.0 µM), 66.8%; in test [6] (setting [7]) it was 72% (active); in test [6] (setting [8]), 99% (active); in test [6] (at 50.0 µM), 88.8% (active).
Take `O=c1cccccc1O`: the growth inhibition in test [1] (setting [7]) is 14%; in test [1] (setting [8]) it was 97% (active); in test [1] (at 50.0 µM) it was 90.4% (active); in test [2] (setting [7]), 4%; in test [2] (setting [8]) it was 100% (active); in test [2] (at 50.0 µM) it was 91.7% (active). The growth inhibition was 8% in test [3] (setting [7]); 99% (active) in test [3] (setting [8]); 93.3% (active) in test [3] (at 50.0 µM); 16% in test [4] (setting [7]); 62% in test [4] (setting [8]); 85.7% (active) in test [4] (at 50.0 µM). Moreover, the growth inhibition was 26% in test [5] (setting [7]); 97% (active) in test [5] (setting [8]); 91.5% (active) in test [5] (at 50.0 µM); 13% in test [6] (setting [7]); 98% (active) in test [6] (setting [8]); 81.1% (active) in test [6] (at 50.0 µM).
For `COc1ccc(C(=O)Oc2c(Br)cc(Br)cc2Br)cc1`, the growth inhibition was 4% in test [1] (setting [7]); -3% in test [1] (setting [8]); 14.2% in test [1] (at 50.0 µM); 3% in test [2] (setting [7]); -3% in test [2] (setting [8]); 12.7% in test [2] (at 50.0 µM). Besides, the growth inhibition is 8% in test [3] (setting [7]); 10% in test [3] (setting [8]); 1.9% in test [3] (at 50.0 µM); -1% in test [4] (setting [7]); -30% in test [4] (setting [8]); -6.5% in test [4] (at 50.0 µM). For the same compound, the growth inhibition in test [5] (setting [7]) is 7%; in test [5] (setting [8]) it was 5%; in test [5] (at 50.0 µM) it was 87.8% (active); in test [6] (setting [7]), 1%; in test [6] (setting [8]) it was 2%; in test [6] (at 50.0 µM), 7.75%.
Regarding `COc1ccc(N=N/N=c2\sc3cc(OC)ccc3n2C)cc1`, the growth inhibition is 7% in test [1] (setting [7]); 80% (active) in test [1] (setting [8]); 29.4% in test [1] (at 50.0 µM); 3% in test [2] (setting [7]); 46% in test [2] (setting [8]); 5.1% in test [2] (at 50.0 µM). For the same compound, the growth inhibition was -2% in test [3] (setting [7]); 22% in test [3] (setting [8]); 11.9% in test [3] (at 50.0 µM); -2% in test [4] (setting [7]); 63% in test [4] (setting [8]); 24.5% in test [4] (at 50.0 µM). For the same compound, the growth inhibition in test [5] (setting [7]) is -5%; in test [5] (setting [8]), 36%; in test [5] (at 50.0 µM) it was -3.4%; in test [6] (setting [7]), -6%; in test [6] (setting [8]) it was 71% (active); in test [6] (at 50.0 µM), 46.8%.
In the case of `CCOC(=O)CCc1ccc(OC)c(OC)c1`, the growth inhibition in test [1] (setting [7]) is 1%; in test [1] (setting [8]), -2%; in test [1] (at 50.0 µM), -9.55%; in test [2] (setting [7]), 16%; in test [2] (setting [8]), -4%; in test [2] (at 50.0 µM), 23%. Further, the growth inhibition in test [3] (setting [7]) is 0%; in test [3] (setting [8]), -2%; in test [3] (at 50.0 µM) it was 22.9%; in test [4] (setting [7]), 3%; in test [4] (setting [8]), -8%; in test [4] (at 50.0 µM) it was 38.7%. Moreover, the growth inhibition in test [5] (setting [7]) is -2%; in test [5] (setting [8]) it was 19%; in test [5] (at 50.0 µM) it was 17.4%; in test [6] (setting [7]), 2%; in test [6] (setting [8]), -1%; in test [6] (at 50.0 µM), -5.15%.
As to `O=C(Nc1ccc(C(=O)c2ccccc2)cc1)Nc1ccc(Cl)c(Cl)c1`, the growth inhibition in test [1] (setting [7]) was 23%; in test [1] (setting [8]) it was 96% (active); in test [1] (at 50.0 µM) it was 92.5% (active); in test [2] (setting [7]) it was 9%; in test [2] (setting [8]) it was 97% (active); in test [2] (at 50.0 µM), 95.2% (active). The growth inhibition was 23% in test [3] (setting [7]); 97% (active) in test [3] (setting [8]); 94.8% (active) in test [3] (at 50.0 µM); 30% in test [4] (setting [7]); 91% (active) in test [4] (setting [8]); 94.5% (active) in test [4] (at 50.0 µM). For the same compound, the growth inhibition in test [5] (setting [7]) is 31%; in test [5] (setting [8]), 98% (active); in test [5] (at 50.0 µM), 96.1% (active); in test [6] (setting [7]), 38%; in test [6] (setting [8]) it was 97% (active); in test [6] (at 50.0 µM), 94.7% (active).
As for `COc1ccc(NC(=O)CCC(NS(=O)(=O)c2ccc(C)cc2)C(=O)O)cc1` (stereo not given), the growth inhibition in test [1] (setting [7]) was -6%; in test [1] (setting [8]) it was -3%; in test [1] (at 50.0 µM) it was 19.4%; in test [2] (setting [7]), -4%; in test [2] (setting [8]), -5%; in test [2] (at 50.0 µM), 8.6%. The growth inhibition in test [3] (setting [7]) is -7%; in test [3] (setting [8]), -23%; in test [3] (at 50.0 µM) it was 7.7%; in test [4] (setting [7]), -8%; in test [4] (setting [8]) it was -17%; in test [4] (at 50.0 µM) it was 10.4%. Besides, the growth inhibition in test [5] (setting [7]) was -2%; in test [5] (setting [8]), 2%; in test [5] (at 50.0 µM), 51.9%; in test [6] (setting [7]) it was -3%; in test [6] (setting [8]), -3%; in test [6] (at 50.0 µM) it was 19.1%.
As to `C=C1CC(C)(COc2ccc3c(C)c(C)c(=O)oc3c2C)OC1=O` (stereo not given), the growth inhibition is 26% in test [1] (setting [7]); 82% (active) in test [1] (setting [8]); -23.4% in test [1] (at 50.0 µM); 16% in test [2] (setting [7]); 90% (active) in test [2] (setting [8]); -75.4% in test [2] (at 50.0 µM). Besides, the growth inhibition is 24% in test [3] (setting [7]); 73% (active) in test [3] (setting [8]); -10.7% in test [3] (at 50.0 µM); 30% in test [4] (setting [7]); 64% in test [4] (setting [8]); -23.1% in test [4] (at 50.0 µM). Besides, the growth inhibition in test [5] (setting [7]) was 26%; in test [5] (setting [8]), 86% (active); in test [5] (at 50.0 µM), -10.8%; in test [6] (setting [7]) it was 29%; in test [6] (setting [8]), 94% (active); in test [6] (at 50.0 µM), -24.7%.

For the origin of these results see PubChem BioAssay (NCI).
